TLR4-MyD88 inh: inhibitors of human TLR4-MyD88 binding; Toll-like receptor 4 (Homo sapiens), O00206; Cell-based TLR4-MyD88 binding inhibition assay; inhibition, % at 10 µM; 0.06% of 16,000 active; AID 811, 2007; in the data active = inhibition above about 45%
rat GALR2 agon: agonists of rat galanin receptor 2 (GALR2). activation, % at 10 µM. 0.5% of 16,000 active. cell-based GALR2 agonist screen. Galanin receptor type 2 (Rattus norvegicus), O08726; in the data active = activation above about 15%
Target sequence (O08726 whole entry, looked up): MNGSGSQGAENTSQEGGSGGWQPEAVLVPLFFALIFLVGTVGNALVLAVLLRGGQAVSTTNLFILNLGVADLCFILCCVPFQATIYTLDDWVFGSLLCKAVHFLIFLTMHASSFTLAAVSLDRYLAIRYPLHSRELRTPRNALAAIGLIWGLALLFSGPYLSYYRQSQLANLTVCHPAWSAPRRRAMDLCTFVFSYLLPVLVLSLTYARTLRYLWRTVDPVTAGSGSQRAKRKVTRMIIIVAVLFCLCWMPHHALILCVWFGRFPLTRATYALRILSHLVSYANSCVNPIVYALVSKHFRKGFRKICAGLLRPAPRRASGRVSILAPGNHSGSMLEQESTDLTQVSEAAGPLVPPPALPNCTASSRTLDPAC
OPRK1 antag MB: antagonists of human kappa opioid receptor OPRK1, Maybridge library; OPRK1 cells, antagonist mode, fluorescence readout; inhibition, % at 9 µM; 0.4% of 16,000 active; AID 652031, 2013; in the data active = inhibition above about 50%
S1P1 ag: activates the human S1P1 receptor; activation, % at 4.5 µM; S1P1 agonist cell-based reporter assay; 1.5% of 16,000 active; Sphingosine 1-phosphate receptor 1 (Homo sapiens), P21453; in the data active = activation above about 80%
* = called active by the depositor. An excerpt weighted towards active compounds, which were near 2.6% of everything screened.

SMILES	TLR4-MyD88 inh	rat GALR2 agon	OPRK1 antag MB	S1P1 ag
O=[N+]([O-])c1ccc(CS(=O)(=O)C(Cl)(Cl)Cl)o1	-2.8	-10.5	5.0	95.5*
c1ccc2c(c1)ccc1c3ccc4ccccc4c3[nH]c21	0.1	-7.2	-2.9	2.4
